Bioassay records deposited in PubChem BioAssay by National Center for Advancing Translational Sciences (NCATS).
KB-3-1 cytotox – KB-3-1 parental cell cytotoxicity | KB-3-1 viability, CellTiter-Glo ATP luminescence, 72 h | Potency, µM (highest dose often 46.1 µM), usual class: cytotoxic | 1.4% of 400,000 active | AID 1347075; note: % is set by controls: 0 for no effect and ±100 for the full control effect; nearly all actives have a fitted effect of over 60% in size
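Here the drug-naive KB-3-1 line serves as comparator for MDR sub-line selectivity; cells received compound titrations, 72 h at 37 °C, then CellTiter-Glo readout.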
MCF10A rerep – inducers of DNA re-replication in MCF 10A breast cells. Potency, µM (highest dose often 46.1 µM), for the others: top-dose activity, positive = re-replication, usual class: activators. 2.9% of 350,000 active. MCF 10A DNA re-replication, Hoechst nuclear intensity, 48 h; note: % of control where 0% means no effect; nearly all actives have a fitted effect of over 50% in size
KB-V1 cytotox – kills drug-selected multidrug resistant KB-V1 cells; Potency, µM (doses to about 46.1 µM), most hits filed as cytotoxic; 3.4% of 400,000 active; AID 1347076; KB-V1 MDR cells viability, CellTiter-Glo, 72 h; note: % is set by controls: 0 for no effect and ±100 for the full control effect; nearly all actives have a fitted effect of over 60% in size
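KB-V1 cells (P-gp-expressing MDR subline of KB-3-1) in phenol-red-free DMEM with 10% FBS were exposed to library compounds over a concentration series for 72 h at 37 degrees C. Viability read by CellTiter-Glo luminescence; concentration-effect curves fitted after normalization.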
VP16 counter – inhibits Gal4-VP16 luciferase reporter, ROR gamma counter-screen; Potency, µM (titrated, usually from 53.6 µM), for inactives: at the highest dose activity, negative = inhibition, most hits filed as inhibitors; Drosophila S2 Gal4-VP16 UAS-luciferase, luminescence, 20 h; 3.5% of 310,000 active;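 note: Gal4-VP16 expression switched on by copper sulfate through the metallothionein promoter; % is set by controls: 0 for no effect and ±100 for the full control effect; nearly all actives have a fitted effect of over 50% in size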
RORgamma inh – ROR gamma (mouse) transcription inhibition; Drosophila S2 Gal4-RORgamma UAS-luciferase reporter, 20 h; 5.4% of 310,000 active; P51450; AID 2551; Potency, µM (doses to about 53.6 µM), for inactives: at the highest dose activity change, negative = inhibition, most hits filed as inhibitors; note: % is set by controls: 0 for no effect and ±100 for the full control effect; nearly all actives have a fitted effect of over 60% in size
Target sequence (P51450 whole entry, looked up, the tested form may be a part): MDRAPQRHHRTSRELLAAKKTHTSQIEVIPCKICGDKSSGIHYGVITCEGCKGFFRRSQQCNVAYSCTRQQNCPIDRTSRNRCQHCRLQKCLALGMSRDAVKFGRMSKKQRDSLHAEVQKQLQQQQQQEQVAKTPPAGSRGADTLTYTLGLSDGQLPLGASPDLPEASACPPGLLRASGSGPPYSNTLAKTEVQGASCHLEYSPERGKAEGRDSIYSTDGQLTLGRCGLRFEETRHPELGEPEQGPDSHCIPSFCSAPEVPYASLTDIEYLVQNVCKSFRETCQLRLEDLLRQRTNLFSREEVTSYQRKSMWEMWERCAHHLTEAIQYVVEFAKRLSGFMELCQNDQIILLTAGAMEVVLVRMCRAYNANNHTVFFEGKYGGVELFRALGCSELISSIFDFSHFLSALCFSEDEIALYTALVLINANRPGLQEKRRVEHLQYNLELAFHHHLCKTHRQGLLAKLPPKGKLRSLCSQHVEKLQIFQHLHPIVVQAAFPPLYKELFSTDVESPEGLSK
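Compounds are pin-transferred onto Drosophila Schneider cells expressing a copper-inducible Gal4–ROR gamma transactivation domain fusion. After 1 hr, copper sulfate is added to 700 uM final; luciferase is read 20 hr later.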
SW480 rereplic – induces DNA re-replication in SW480 colon adenocarcinoma cells; SW480 DNA re-replication, Hoechst DNA content imaging, 48 h; Potency, µM (doses to about 46.1 µM), without a hit: at the top dose re-replication activation, hits mostly activators; 1.8% of 340,000 active; AID 624297; note: % of control where 0% means no effect; nearly all actives have a fitted effect of over 55% in size
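Treated cells incubate 48 hr (37 C, 5% CO2), are stained 40 min with Hoechst, and nuclear fluorescence is enumerated; a rise in nuclei with high DNA signal marks re-replication.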
Numbers without * were called inactive; i = inactive; ? = inconclusive; / = not tested or not shown; [ ] = dose if it differs, or a comment. Most compounds without a hit are left out; they make up all but 10% or so of the library. Calls come from the whole dose curve; as a rule, active = well fitted curve in the direction sought with a large enough effect; inconclusive = small, poorly fitted or top-dose-only effect, or another doubt; inactive = no such curve, though single readings can be large; an effect the other way counts as inactive or inconclusive. Potency is the fitted concentration of half-maximal effect.

SMILES	KB-3-1 cytotox	MCF10A rerep	KB-V1 cytotox	VP16 counter	RORgamma inh	SW480 rereplic
COCCNC(=O)C1(C)CCN(C(=O)c2ccc3sccc3c2)C1 (centres undefined)	i	/	i	/	/	/
CC12CCC(=O)CC1CCC1C2CCC2(C)C1CCC2(O)C(=O)CO (centres undefined)	i	0%	i	/	/	5%
O=C1c2ccccc2C(=O)N1CCCCSc1nnc(-c2ccc(OC(F)F)cc2)o1	i	16%	3.3µM*	0%	?	13%
CCNc1ncc2nc(C)c(=O)n(C)c2n1	/	/	/	-3%	3%	/
CCCc1nnc(NC(=O)Cn2c(=O)sc3ccccc32)s1	i	-5%	18µM*	4%	-4%	1%
CCC(O)CNc1nc(-n2nc(C)cc2C)nc2sc3c(c12)CCCC3 (centres undefined)	/	/	/	?	2.5µM*	/
O=C(COc1ccc(S(=O)(=O)N2CCCC2)cc1)Nc1ccc(F)cc1	i	?	i	0%	31%	-35%
C=C(C)c1cccc(C(C)(C)NC(=O)Nc2ccc(OC)cc2)c1	i	2%	i	?	-8%	-3%
CCOC(=O)C(Sc1nnc2c3ccccc3n(CC)c2n1)C(=O)OCC	?	6%	13µM*	?	-32%	5%
CC(C)[C@@H](CC(=O)N[C@@H]1CCNC[C@H]1C(=O)N[C@H](CC(=O)N[C@@H](CCC(=O)O)CC(=O)O)Cc1c[nH]c2ccccc12)NC(=O)C[C@H](Cc1ccccc1)NC(=O)[C@@H]1CNCC[C@H]1N	/	/	/	-9%	1%	/
CC(C)(C)C(=O)NC(=S)NNC(=O)c1sc2ccccc2c1Cl	9.2µM*	12µM*	10µM*	0.56µM*	0.63µM*	?
CNC(=O)C1CCC(Cn2c(=O)c3sccc3n(CC(=O)N3CCCC(C)C3)c2=O)CC1 (centres undefined)	i	/	i	/	/	/
NS(=O)(=O)c1ccc(NC(=O)/C=C/c2cccs2)cc1	i	-2%	i	-13%	-1%	23µM*
Cc1ccc(-c2nn(-c3ccccc3)cc2/C=N/NC(=O)c2ccncc2)o1	i	?	i	11µM*	2.8µM*	?
COc1ccccc1/C=C\C=N\n1c(-c2ccc(Cl)cc2)n[nH]c1=S	i	?	?	?	1.6µM*	-3%
CCCCN(c1ccccc1)S(=O)(=O)c1cccc2cccnc12	i	2%	?	14µM*	-35%	2%
Cc1cc(C(=O)NCc2ccco2)c2ccccc2n1	i	3%	i	-11%	7%	-5%
CCOC(=O)c1ccc(Oc2cn[nH]c2-c2ccc(O)cc2O)cc1	23µM*	?	i	-24%	4%	-13%
CC(C)c1nnc(NC(=O)c2ccc3ccccc3c2)s1	/	7%	/	?	?	-6%
Cc1cc(Nc2cccc(C(F)(F)F)c2)nc2ccc(NC(=O)c3cccc(Cl)c3)cc12	?	/	i	/	/	/
O=C(NCCN1C(=O)S/C(=C\c2cccnc2)C1=O)c1cc(S(=O)(=O)N2CCOCC2)ccc1F	i	17%	i	-10%	16%	2.1µM*
Cc1ccc(-c2cc3nn(-c4ccccc4)c(N)c3c(=O)o2)cc1	21µM*	16%	16µM*	-25%	-8%	?
CN(C)C(=O)c1ccc(-c2cncnc2-n2ccnc2)cc1	/	/	/	-1%	-1%	/
COC(=O)c1oc2ccc(OC)cc2c1N	i	2%	i	3%	36%	-13%
Brc1ccc(-n2cc(-c3ccccc3)c3c(NN4CCOCC4)ncnc32)cc1	?	?	i	?	6.3µM*	-1%
SMILES	KB-3-1 cytotox	MCF10A rerep	KB-V1 cytotox	VP16 counter	RORgamma inh	SW480 rereplic
CC(=O)c1cccc(CN2CCC(CO)(CCOc3ccccc3)CC2)c1	i	?	i	0%	-13%	-65%
NNC(=O)c1cc(-c2ccco2)[nH]n1	i	4%	i	0%	1%	0%
CC1=C(C(=O)N(C(C)C)C(C)C)CC(CC(=O)NC(c2ccccc2)c2ccccc2)C(=O)N1Cc1ccc(F)cc1 (centres undefined)	i	/	?	/	/	/
Nc1nonc1-n1nnc(C(=O)N/N=C/C=C/c2ccccc2)c1CSC1=NCCS1	i	?	i	3.2µM*	1.4µM*	?
CC(C)Cc1nnc(NC(=O)c2cc3c(s2)CCC3)s1	i	23µM*	i	23%	-5%	23µM*
CC1(C(=O)Nc2cccnc2)Cc2c(-c3ccc4c(c3)OCO4)ccnc2O1 (centres undefined)	15µM*	/	?	/	/	/
CCOCCCn1c(SCC(=O)Nc2cc(C)ccc2C)nc2c(oc3ccccc32)c1=O	i	/	i	/	/	/
